Results filed as inconclusive are left out. Values without a mark were called inactive. Active and inactive are the calls of the source. The call rests on the fitted dose curve; in most records, active means well fitted inhibition curve with a large enough effect; inconclusive means small, poorly fitted or top-dose-only effect; inactive means flat fitted curve, though single readings scatter.
What was measured:
Assay in all cases: Cytotoxic Profiling of Annotated Libraries Using Quantitative High-Throughput Screening (AID 1296008); further: nearly all actives have a fitted effect of over 60% in size
Conditions in all cases: Five cell lines viability, CellTiter-Glo ATP luminescence, 48-72 h; max response: hits give low values
[1] = tested on: CRL-7250
Outline: (§1)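 Compounds were pin-transferred onto cells and incubated 48 or 72 hr at 37 degree Celsius, 95% humidity. CellTiter-Glo was added, plates sat 10 min at room temperature, then ATP-coupled luminescence was imaged as the viability read-out.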

[2] = tested on: HEK293
Outline: as §1

[3] = tested on: HaCat
Outline: as §1

[4] = tested on: NIH3T3
Outline: as §1
On the % scale 0 is the no-effect control and ±100 the full control effect; potency means the concentration at half of the fitted maximal effect.

## CO[C@]1(NC(=O)CSC(F)F)C(=O)N2C(C(=O)O)=C(CSc3nnnn3CCO)CO[C@H]21
[1]
  max response: -1.31%
[2]
  max response: -23.2%
[3]
  max response: 4.33%
[4]
  max response: 1.66%

## Cc1cc2nc3ccc(=[N+](C)C)cc-3sc2cc1N
[1]
  Potency: 9.44 µM (active)
[2]
  Potency: 0.422 µM (active)
[3]
  Potency: 6.68 µM (active)
[4]
  Potency: 10.6 µM (active)

## CCOC(=O)C(=O)CCc1ccccc1
[1]
  max response: -13.2%
[2]
  max response: 4.19%
[3]
  outcome: inactive
[4]
  max response: -3.41%

## O=C(c1ccco1)N1CCNCC1
[1]
  max response: -10.9%
[2]
  outcome: inactive
[3]
  outcome: inactive
[4]
  max response: 4.52%

## CCCCC(O)/C=C(C)/C=C/C=C/C(=O)N1CCCC1=O (stereo unspecified)
[1]
  max response: 0.43%
[2]
  max response: 1.86%
[3]
  outcome: inactive
[4]
  outcome: inactive

## CN1CC(=O)N2[C@H](c3ccc4c(c3)OCO4)c3[nH]c4ccccc4c3C[C@@H]2C1=O
[1]
  max response: 3.82%
[2]
  max response: -4.29%
[3]
  outcome: inactive
[4]
  max response: 3.47%

## CC(=O)c1ccc(O)c(C(N)=O)c1
[1]
  max response: 1.65%
[2]
  outcome: inactive
[3]
  outcome: inactive
[4]
  outcome: inactive

## CCOc1c(N2CCOCC2)cnn(C)c1=O
[1]
  max response: -1.71%
[2]
  outcome: inactive
[3]
  max response: -2.94%
[4]
  max response: -0.145%

## CCN(CC)CC(=O)Oc1ccc(NC(C)=O)cc1
[1]
  max response: -7.74%
[2]
  outcome: inactive
[3]
  outcome: inactive
[4]
  outcome: inactive

## Cn1c(=O)c2c(ncn2CC(=O)O)n(C)c1=O
[1]
  max response: -0.788%
[2]
  max response: -8.26%
[3]
  max response: -42.3%
[4]
  outcome: inactive

## O=C(CCCl)NCCc1ccccc1
[1]
  outcome: inactive
[2]
  max response: -1.92%
[3]
  max response: 0.301%
[4]
  max response: -1.58%

## C=C(C)C(=O)OCC(O)CO (stereo unspecified)
[1]
  max response: 4.35%
[2]
  max response: -5.25%
[3]
  outcome: inactive
[4]
  max response: 4.75%

## CC(C)(C)C1CCC(CC2=C(O)c3ccccc3C(=O)C2=O)CC1 (stereo unspecified)
[1]
  max response: -5.3%
[2]
  max response: 0.617%
[3]
  max response: -2.75%
[4]
  max response: -2.94%

## COc1ccccc1N1CCN(CC(O)COc2cc(OC)c(OC)c(OC)c2)CC1 (stereo unspecified)
[1]
  outcome: inactive
[2]
  max response: 2.4%
[3]
  outcome: inactive
[4]
  max response: -5.07%

## O=[N+]([O-])c1cncn1CCN1CCOCC1
[1]
  outcome: inactive
[2]
  max response: 3.5%
[3]
  max response: -14.4%
[4]
  max response: 2.27%

## COc1cc(S(N)(=O)=O)cc(C(=O)O)c1OC
[1]
  max response: 3.62%
[2]
  max response: -2.74%
[3]
  max response: 2%
[4]
  outcome: inactive

## Cc1ccc2c(Cl)cc(Cl)c(O)c2n1
[1]
  max response: -1.98%
[2]
  max response: -23.5%
[3]
  max response: -10%
[4]
  max response: 2.93%

## COc1cc2c(cc1OC)C(=O)CC2
[1]
  outcome: inactive
[2]
  max response: 3.36%
[3]
  outcome: inactive
[4]
  outcome: inactive

## O=C(O)c1cn(C2CC2)c2cc(Cl)c(F)cc2c1=O
[1]
  outcome: inactive
[2]
  max response: -5.06%
[3]
  outcome: inactive
[4]
  outcome: inactive

## Cc1cccc(OCC(O)CNC(C)(C)C)c1C (stereo unspecified)
[1]
  max response: -7.39%
[2]
  max response: -11.8%
[3]
  outcome: inactive
[4]
  max response: 0.115%

## CCOc1ncc(F)c(=O)[nH]1
[1]
  outcome: inactive
[2]
  max response: -0.0366%
[3]
  outcome: inactive
[4]
  max response: -1.34%

## O=c1[nH]c(=O)n([C@H]2O[C@H](CO)[C@@H](O)[C@@H]2O)cc1/C=C\Br
[1]
  max response: -8.24%
[2]
  outcome: inactive
[3]
  max response: 4.03%
[4]
  max response: -0.191%

## CCN(CC)CC(=O)OCC(=O)[C@@]1(O)CC[C@H]2[C@@H]3CCC4=CC(=O)CC[C@]4(C)[C@H]3[C@@H](O)C[C@@]21C
[1]
  outcome: inactive
[2]
  max response: 0.946%
[3]
  outcome: inactive
[4]
  outcome: inactive

## O=C(C1CCCCC1)N1CC(=O)N2CCCc3ccccc3C2C1 (stereo unspecified)
[1]
  outcome: inactive
[2]
  outcome: inactive
[3]
  outcome: inactive
[4]
  outcome: inactive

## CCCC(CCC)(C(=O)OCC)C(=O)OCC
[1]
  max response: -5.21%
[2]
  max response: 2.87%
[3]
  outcome: inactive
[4]
  max response: 4.44%

## CCOC(=O)NNc1ccc(N(CC)CC(C)O)nn1 (stereo unspecified)
[1]
  max response: 2.28%
[2]
  outcome: inactive
[3]
  outcome: inactive
[4]
  max response: 4.97%

## Cc1cccc(C)c1NC(=O)c1ccc(N)cc1
[1]
  max response: -0.144%
[2]
  max response: -2.32%
[3]
  outcome: inactive
[4]
  outcome: inactive

## COCCOCC(OC)OC
[1]
  max response: -5.92%
[2]
  max response: -49.7%
[3]
  outcome: inactive
[4]
  max response: 1.4%

## CCOCCn1c(C2CCN(CCc3ccc(C(C)(C)C(=O)O)cc3)CC2)nc2ccccc21
[1]
  max response: -0.215%
[2]
  max response: -1.51%
[3]
  outcome: inactive
[4]
  max response: -0.532%

Source: PubChem BioAssay (NCATS)
